Screens from PubChem.
POLK inh – qHTS for Inhibitors of Polymerase Kappa; DNA polymerase kappa (Homo sapiens), Q9UBT6; purified Pol kappa, fluorescent DNA synthesis assay, 10 min; Potency, µM (top dose mostly 107 µM), for the others: at the highest dose activity, negative = inhibition, most hits filed as inhibitors; 400,000 compounds, 0.53% hits; further: on the % scale 0 is the no-effect control and ±100 the full control effect
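Kinetic fluorescence readout at 0 and 10 min followed reaction start with substrate at 50 nM final. Beforehand, enzyme (10 nM Pol kappa) stood 15 min with compound at room temperature; buffer-only wells were negative controls.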
GLS inh – qHTS for Inhibitors of Glutaminase (GLS); Glutaminase kidney isoform, mitochondrial (Homo sapiens), O94925; GLS enzymatic activity, qHTS titration; Potency, µM (top dose mostly 45.5 µM), for inactives: at the highest dose activity change, negative = inhibition, actives largely listed as inhibitors; 410,000 compounds, 0.21% hits; AID 624170, 2012; further: on the % scale 0 is the no-effect control and ±100 the full control effect
Target sequence (O94925 whole entry, looked up, canonical isoform): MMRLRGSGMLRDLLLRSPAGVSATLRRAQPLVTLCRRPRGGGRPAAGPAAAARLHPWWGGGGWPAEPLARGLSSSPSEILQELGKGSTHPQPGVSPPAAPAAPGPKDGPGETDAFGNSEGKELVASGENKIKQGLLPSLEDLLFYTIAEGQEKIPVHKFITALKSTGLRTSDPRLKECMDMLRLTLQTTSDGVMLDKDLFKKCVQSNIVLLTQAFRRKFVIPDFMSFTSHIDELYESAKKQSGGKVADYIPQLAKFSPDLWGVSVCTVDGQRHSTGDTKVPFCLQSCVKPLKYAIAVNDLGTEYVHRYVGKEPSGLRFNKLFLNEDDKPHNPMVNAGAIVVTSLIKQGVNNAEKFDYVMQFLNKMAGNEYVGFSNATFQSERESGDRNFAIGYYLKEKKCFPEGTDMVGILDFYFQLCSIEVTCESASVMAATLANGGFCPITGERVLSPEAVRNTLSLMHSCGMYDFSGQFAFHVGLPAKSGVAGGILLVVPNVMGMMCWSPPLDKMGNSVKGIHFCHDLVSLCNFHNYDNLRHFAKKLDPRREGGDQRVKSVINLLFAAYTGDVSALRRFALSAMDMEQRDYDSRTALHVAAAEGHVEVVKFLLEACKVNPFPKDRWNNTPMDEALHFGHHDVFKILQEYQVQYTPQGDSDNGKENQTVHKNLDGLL
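Assay buffer: 45 mM KH2PO4 pH 8.2, 0.02% Tween-20. hKGA acts on L-glutamine (1 mM solution added); product glutamate is reported by an oxidase/peroxidase Amplex Red coupling, with fluorescence taken at baseline and 30 min.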
GCN5L2 inh – qHTS Assay for Inhibitors of GCN5L2; Histone acetyltransferase KAT2A (Homo sapiens), Q92830; GCN5L2 HAT assay, ThioGlo1 CoA-SH fluorescence; Potency, µM (doses to about 58.9 µM), without a hit: top-dose activity change, negative = inhibition, hits mostly inhibitors; 390,000 compounds, 0.21% hits; AID 504327, 2011; further: on the % scale 0 is the no-effect control and ±100 the full control effect
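ThioGlo1-coupled HAT assay: 20nM GCN5L2, 70uM acetyl-CoA, 75uM H3(1-25) peptide, pH 7.5. Fluorescence read at 340/540nm at start and after 20 min at room temperature.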
POLB inh – qHTS Assay for Inhibitors of DNA Polymerase Beta | P06746 | Pol beta primer extension/strand displacement, fluorescence kinetic | Potency, µM (series often up to 114 µM), inactives show at the top dose activity change, negative = inhibition, actives largely listed as inhibitors | 340,000 compounds, 1.3% hits | AID 485314, 2010; further: on the % scale 0 is the no-effect control and ±100 the full control effect
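Pol beta (10 nM) was preincubated with compound for 15 min at room temperature. The reaction was then started with 50 nM substrate and read immediately and after a further 10 min at room temperature.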
POLH inh – qHTS for Inhibitors of Polymerase Eta. DNA polymerase eta (Homo sapiens), Q9Y253. recombinant Pol eta, fluorescent DNA replication assay. Potency, µM (top dose mostly 114 µM), for the others: at the top dose activity change, negative = inhibition, most hits filed as inhibitors. 390,000 compounds, 1.2% hits. AID 588591, 2011; further: on the % scale 0 is the no-effect control and ±100 the full control effect
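Pol eta at 10 nM preincubated with compounds 15 min at room temperature; reaction started with fluorescent substrate (50 nM final) and read kinetically at 0 and 10 min.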
Pol iota inh – qHTS for Inhibitors of Polymerase Iota; DNA polymerase iota (Homo sapiens), Q9UNA4; Pol iota fluorescent replication assay, 10 min; Potency, µM (doses to about 115 µM), for the others: top-dose activity, negative = inhibition, most hits filed as inhibitors; 390,000 compounds, 1% hits
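Pol iota at 10 nM preincubated 15 min with compounds at room temperature; reaction started with fluorescent substrate, 50 nM final. Fluorescence read kinetically at 0 and 10 min; buffer-only wells as negative control.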
An asterisk follows results filed as active; i = inactive; ? = inconclusive; · = not tested or not shown; [ ] = remark or other dose. A selection: hits, their analogues and other compounds. The true share with any hit is near 2.4%. The call rests on the fitted dose curve; in most records, active means well fitted inhibition curve with a large enough effect; inconclusive means small, poorly fitted or top-dose-only effect, or another doubt; inactive means no such curve, though single readings can be large or run the other way. Potency means the concentration at half of the fitted maximal effect.

SMILES	POLK inh	GLS inh	GCN5L2 inh	POLB inh	POLH inh	Pol iota inh
Cc1cccc(C)c1OCC(=O)N/N=C/C=C/c1ccco1	-11%	3%	-9%	-1%	17%	-3%
CC(C)(C)SCCNC(=O)CSCc1ccc([N+](=O)[O-])cc1	0%	3%	1.8µM*	17%	?	15%
CC(=O)N1CCc2c(sc(NC(=O)CSc3ccc(C)cc3)c2-c2nc3ccccc3s2)C1	-8%[60.1 µM]	1%	-8%	5%	17%	?
CCN1C(=O)/C(=C/C=C2\N(CC)c3cc(S(=O)(=O)N(C)C)ccc3N2c2ccccc2)SC1=S	?	-16%	-1%	3.5µM*	i	?
O=C(NCCCN1CCOCC1)c1cccc(S(=O)(=O)NCc2ccccc2)c1	-16%	-1%	1%	·	-14%	45%
COCCCNC(=O)c1cn(C)c(=O)c2c1c1ccccc1n2C	-7%	-3%	-4%	0%	0%	51%
Cc1ccc(NC(=O)Nc2cn(C)c(=O)c3ccccc23)c(Cl)c1	-14%	-1%	0%	?	5%	71µM*
O=C(c1c(O)cc(O)cc1O)C1c2c(cc(O)c3c2O[C@H](c2ccc(O)cc2)[C@@H](O)C3)OC1c1ccc(O)cc1 (stereo partly specified)	?	0%	-3%	·	?	?
CCCCC(=O)Nc1ccc(C2C(=O)c3ccccc3C2=O)cc1	-6%	18µM*	·	·	-18%	97%
COc1cc(/C=N/NC(=O)CC2C(=O)NN=C2C)ccc1O (stereo unspecified)	7%	21%	0%	-2%	1%	30%
O=[N+]([O-])c1c(Nc2ccccc2O)cc(Cl)c2nonc12	-2%	-2%	-28%	18µM*	45µM*	11µM*
Cc1c(O)ccc(NC(=O)/C=C/c2ccccc2)c1C	-2%	18µM*	-7%	-2%	-7%	83%
N#Cc1cccc(NC(=O)CSc2sc3c(O)cc(=O)[nH]c3c2C#N)c1	?	11%	-16%	?	50µM*	?
CCn1c2ccccc2c2cc(/C=N/n3c(-c4cc(C)[nH]n4)n[nH]c3=S)ccc21	-17%	?	-20%	50µM*	?	?
CCn1c2ccccc2c2nnc(SCc3ccc(C(=O)OC)o3)nc21	-6%	8%	-6%	35µM*	-10%	3%
CCOCCn1c(=O)c2c(nc3n2CCN3c2ccc(C)cc2)n(C)c1=O	-12%	-1%	·	·	-19%	9%
CCNc1ncc2nc(-c3cccs3)c(=O)n(CCC#N)c2n1	?	·	7.1µM*	·	·	·
CCc1ccc(Sc2cc(C(=O)NCCCN3CCC(C)CC3)c3ccccc3n2)cc1	-7%[60.1 µM]	2%	-18%	0%	-17%	12%
Cc1cc(C)c2c(N)c(C(=O)Nc3nccs3)sc2n1	-21%	-5%	-29%	40µM*	?	5%
CCn1c(CSc2n[nH]c(N)n2)nc2cc(C(=O)O)ccc21	-17%	47%	-11%	?	?	50µM*
Cc1cccc(NC(=O)NNC(=O)c2cc3ccccc3cc2O)c1C	?	-8%	?	35µM*	-26%	50µM*
CC(C)c1ccc(/C=C2\C(=N)N3N=C(CC(=O)N4CCCCC4)SC3=NC2=O)cc1	?	-1%	-1%	-33%	-3%	20µM*
COC(=O)c1ccc(C2NC(c3ccc4c(c3)OCO4)=CC(c3ccccc3O)N2)cc1 (stereo unspecified)	-3%	·	·	·	·	?
O=C(N/N=C/c1ccoc1)c1ccc(Br)cc1	-11%	10%	-1%	40µM*	-4%	?
O=C(/C=C/c1ccco1)Nc1ccc2nc3n(c(=O)c2c1)CCCC3	-7%	-4%	-15%	-21%	16%	71µM*
SMILES	POLK inh	GLS inh	GCN5L2 inh	POLB inh	POLH inh	Pol iota inh
COc1ccc([N+](=O)[O-])cc1NC(=O)CCS(=O)(=O)c1ccc(Br)cc1	?	-6%	0%	16µM*	50µM*	9%
O=Nc1ccc(O)c2ncccc12	4%[60.1 µM]	11%	0%	8%	-1%	?
Cc1cc(Cl)ccc1N1C(=O)CC(NNC(=O)c2cccnc2)C1=O (stereo unspecified)	-17%	7.1µM*	-5%	2%	-1%	92%
COc1ccccc1CNc1nc(-c2ccoc2)nc2ccccc12	-5%[60.1 µM]	·	-15%	·	·	·
C=CC1=C(C)/C(=C/c2[nH]c(Cc3[nH]c(/C=C4\NC(=O)C(C)=C4C=C)c(C)c3CCC(=O)O)c(CCC(=O)O)c2C)NC1=O	?	·	-12%	·	·	·
COc1ccccc1NC(=O)COC(=O)c1ccc([N+](=O)[O-])s1	-33%	0%	-10%	7.1µM*	?	79µM*
Cc1nc2nncn2c(N2CCN(c3ccccc3)CC2)c1C	6%	4%	-6%	17%	·	25%
CN1C(CSCC(F)(F)F)Nc2cc(Cl)c(S(N)(=O)=O)cc2S1(=O)=O (stereo unspecified)	·	-4%	·	·	·	·
CC/C=C1/N=C2C(=O)N(C)C(=O)N=C2N(C)N1	-9%	·	·	·	·	-19%
CCC(C)(C)OC(=O)N[C@@H](Cc1c[nH]c2ccccc12)C(=O)N[C@@H](CCSC)C(=O)N[C@@H](CC(=O)O)C(=O)N[C@@H](Cc1ccccc1)C(N)=O	·	-16%	·	·	·	·
CCOC(=O)C1Nc2ccc(Br)cc2C2C=CCC12 (stereo unspecified)	?	1%	-12%	?	79µM*	45µM*
COc1cc(/C=C2/C(=N)N3C(=NC2=O)SN=C3S(C)(=O)=O)ccc1OC(=O)c1ccco1	-19%	2%	-17%	-8%	50µM*	?
CCc1nnc(N/N=C/c2c(Cl)cccc2Cl)n1N	-6%	5%	19%	15%	-2%	13µM*
Cc1cc(O)c(-c2cc(C(=O)Nc3cccnc3)[nH]n2)cc1C	-12%	-1%	2%	5%	-4%	-26%
C(=C\c1ccnc2ccccc12)/c1ccc(-[n+]2cc[n+](-c3ccc(/C=C/c4ccnc5ccccc45)cc3)cc2)cc1	-11%	·	·	·	·	7%
O=C(COC(=O)c1cc(S(=O)(=O)N2CCc3ccccc3C2)ccc1Cl)NCc1ccco1	?	-2%	?	40µM*	20µM*	?
CCOc1ccc(NC(=O)C2CCCN(S(=O)(=O)c3c(C)noc3/C=C/N(C)C)C2)cc1 (stereo unspecified)	-5%	10%	-12%	-1%	-20%	5%
CN(C(=O)CSc1nc2ccc(NC(=O)c3ccco3)cc2s1)c1ccccc1	1%	5%	-13%	24%	-12%	16%
O=C(NCc1ccccc1)c1cc(-c2ccco2)on1	-2%	4%	-19%	13%	0%	-5%
